Bioassay records as filed in PubChem BioAssay.
Shown are actives, neighbours in structure and some others; about 12% of the full set was active somewhere.
AmpC detergent: qHTS Inhibitors of AmpC Beta-Lactamase (assay with detergent); P00811; actives 0.041% (n = 370,000); Potency, µM (top dose mostly 114 µM), for the others: top-dose activity change, negative = inhibition, actives largely listed as inhibitors; AmpC hydrolysis of nitrocefin, absorbance 480 nm, 0.01% Triton; AID 485294, 2010;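 also: 0% = no-compound wells and -100% = no-enzyme wells; nearly all actives have a fitted effect of over 25% in size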
Target sequence (P00811 whole entry, looked up): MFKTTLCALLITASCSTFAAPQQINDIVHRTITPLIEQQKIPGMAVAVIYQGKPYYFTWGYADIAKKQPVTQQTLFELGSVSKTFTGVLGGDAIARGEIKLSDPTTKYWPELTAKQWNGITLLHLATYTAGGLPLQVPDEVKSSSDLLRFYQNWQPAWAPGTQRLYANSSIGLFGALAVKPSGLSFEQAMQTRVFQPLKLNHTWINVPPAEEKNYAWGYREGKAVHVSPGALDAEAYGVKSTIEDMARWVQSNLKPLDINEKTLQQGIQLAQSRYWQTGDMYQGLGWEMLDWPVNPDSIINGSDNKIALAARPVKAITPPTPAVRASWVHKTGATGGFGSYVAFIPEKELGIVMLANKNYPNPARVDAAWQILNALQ
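20 mM phosphate pH 7.0 + 0.01% (detergent screen) or 0.0001% Triton X-100; 5.3 nM AmpC reagent; cpd preinc 15 min RT; nitrocefin (800 uM stock) to start; A480 q20 s × 4 min; Activity was normalised to no-enzyme and no-compound control wells.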
Sm TGR inh: qHTS Assay for the Inhibitors of Schistosoma Mansoni Peroxiredoxins; Schistosoma mansoni thioredoxin glutathione reductase (TGR), Q962Y6; Potency, µM (highest dose often 114 µM), inactives show top-dose activity change, negative = inhibition, usual class: inhibitors; AID 485364, 2010; purified TGR, DTNB reduction, TNB absorbance 405 nm; actives 3% (n = 360,000); also: % is scaled to controls: 0 for no effect and ±100 for the full control effect; nearly all actives have a fitted effect of over 60% in size
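First, TGR (20 nM dispensed) and NADPH were mixed with compound. Second, a 15 min room-temperature incubation followed. Third, further NADPH and then DTNB were added to start the reaction. Finally, TNB absorbance was monitored kinetically.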
AmpC inh no detg: qHTS Inhibitors of AmpC Beta-Lactamase (assay without detergent); actives 0.52% (n = 330,000); AID 485341, 2010; P00811; Potency, µM (top dose mostly 57.1 µM), for the others: top-dose activity change, negative = inhibition, usual class: inhibitors; AmpC nitrocefin hydrolysis, absorbance 480 nm, 0.0001% Triton;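 also: plate controls were no compound for no effect and no enzyme for full effect; nearly all actives have a fitted effect of over 20% in size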
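AmpC (5.3 nM in the dispensed reagent) in 20 mM phosphate pH 7.0 with 0.01% (detergent screen) or 0.0001% Triton X-100 was preincubated with compounds for 15 min at room temperature. Nitrocefin was then added from an 800 uM solution, and hydrolysis was followed at 480 nm.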
Pf growth 96h: Primary qHTS for delayed death inhibitors of the malarial parasite plastid, 96 hour incubation; Potency, µM (top dose mostly 28.7 µM), inactives show at the top dose activity change, negative = inhibition, actives largely listed as inhibitors; actives 6.9% (n = 320,000); P. falciparum luciferase reporter growth, 96 h; also: % is scaled to controls: 0 for no effect and ±100 for the full control effect
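Erythrocytes infected with luciferase-expressing P. falciparum were dispensed at 2% hematocrit and 0.05% parasitemia (final), then incubated with compounds 96 hours at 37 C in 5% CO2. Luminescence after detection reagent addition reported growth.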
SARS PLpro yeast: qHTS of Yeast-based Assay for SARS-CoV PLP; Potency, µM (series often up to 32.9 µM), for inactives: top-dose activity, positive = growth rescue, actives largely listed as activators; actives 0.19% (n = 330,000); S. cerevisiae expressing SARS-CoV PLpro, growth rescue; calls by dose curve; also: 0% is about no effect; nearly all actives have a fitted effect of over 55% in size
Pf growth 48h: Primary qHTS for delayed death inhibitors of the malarial parasite plastid, 48 hour incubation. P. falciparum luciferase growth in erythrocytes, 48 h. AID 504832, 2011. actives 5.9% (n = 310,000). Potency, µM (doses to about 28.7 µM), for the others: top-dose activity change, negative = inhibition, most hits filed as inhibitors; also: % is scaled to controls: 0 for no effect and ±100 for the full control effect
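Firefly luciferase activity from engineered P. falciparum reports growth; inhibitors lower the luminescent signal. Cultures contained 2% hematocrit erythrocytes at 0.1% final parasitemia.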
* = called active by the depositor; ? = inconclusive; . = no result shown; [ ] = remark or other dose. Unless noted, calls follow the shape of the dose curve; as a rule, active = well fitted curve in the direction sought with a large enough effect; inconclusive = small, poorly fitted or top-dose-only effect, or another doubt; inactive = no such curve, though single readings can be large; an effect the other way counts as inactive or inconclusive. Potency is read from the fitted curve at half-maximal effect.

SMILES | AmpC detergent | Sm TGR inh | AmpC inh no detg | Pf growth 96h | SARS PLpro yeast | Pf growth 48h
Cc1ccc(Nc2nc(N)nc(CN3CCCCCC3)n2)cc1 | ? | 40µM* | -15% | . | 3% | -8%
CC(NC(=O)CC12CC3CC(CC(C3)C1)C2)C(=O)O (stereo not drawn) | -5% | 0% | -14% | 9.3µM* | 2% | 7%
CCOc1ccc(NC(=O)Cn2c(=O)n(Cc3ccco3)c(=O)c3oc4ccccc4c32)cc1 | 8% | -10% | . | . | . | .
Cc1nn(CCCC(=O)Nc2cccc(F)c2)c(=O)c2c1sc1ccccc12 | 3% | -3% | . | . | . | .
CCCOc1cccc(C(=O)Nc2ccc(-c3nc4ccccc4o3)cc2)c1 | 3% | -9% | . | . | . | .
COc1cccc(CN2CCN(C(=O)C3CCC(=O)N(C4CCCC4)C3)CC2)c1 (stereo not drawn) | -3% | ? | 37% | -21% | ? | ?
CC(=O)C1=C(O)C(=O)N(c2cccnc2)C1c1ccc(Cl)cc1 (stereo not drawn) | -3% | -4% | -7% | 26% | 9% | 92%
CC(C)n1nnnc1SCC(=O)N1CCN(Cc2ccc3c(c2)OCCO3)CC1 | 2% | 0% | 77% | 10µM* | -16% | 12µM*
Cc1ccc(S(=O)(=O)CC2CSc3nc4ccccc4n32)cc1 (stereo not drawn) | -3% | -8% | ? | -8% | -1% | -8%
CCOC(=O)C1=C(C)OC(N)=C(C#N)C1c1ccsc1 (stereo not drawn) | -4% | ? | -16% | -11% | 4% | -9%
O=C1c2nc3cc(-c4ccco4)[nH]n3c(=O)c2CN1Cc1ccccc1 | 1% | 20µM* | -39% | -8% | 3% | -17%
COC(=O)c1sccc1S(=O)(=O)N1CCN(c2ccc(C(C)=O)cc2)CC1 | -4% | -9% | . | . | . | .
O=C(Nc1ccccc1)c1cccc(N2CCCS2(=O)=O)c1 | -1% | ? | . | . | . | .
O=C(c1ccco1)N1CCN(C(=O)C2Cc3ccccc3CN2S(=O)(=O)c2ccc(F)cc2)CC1 (stereo not drawn) | -14% | 50µM* | 26% | -21% | -3% | ?
CC(=NCC1CCCO1)c1c(O)n(Cc2ccccc2)c(=O)[nH]c1=O (stereo not drawn) | 7% | -20% | 2.2µM* | 60% | 3% | 0%
COc1ccc(Br)cc1C(=O)NC(=S)Nc1ccc(Cl)c(C(=O)O)c1 | 5% | -6% | -25% | 20% | -4% | -5%
O=C(CSc1ncccn1)NCc1ccc2c(c1)OCO2 | ? | -1% | -12% | ? | 0% | 34%
COc1ccc(C(=O)COC(=O)[C@@H](NS(=O)(=O)c2ccccc2)C(C)C)cc1 | . | . | -21% | . | -1% | .
Clc1ccccc1-c1nc2nc3ccccc3nc2n1-c1ccc2c(c1)OCO2 | -4% | -7% | 31% | 10µM* | -7% | ?
CCOCCCNC(=O)CS(=O)(=O)Cc1nc(-c2cccc(OC)c2)oc1C | -7% | 45µM* | 38% | . | 4% | -1%
CCc1n[nH]c(=S)n1/N=C/c1ccc2c(c1)OCO2 | -7% | 12% | -18% | 17% | 7% | 6%
O=C(CCCCCn1c(=O)[nH]c2ccsc2c1=O)N1CCCCC1 | ? | 2% | -14% | ? | -4% | 12µM*
COc1ccc(S(=O)(=O)N2CCCCC2)cc1NC(=O)CCc1nc2ccccc2c(=O)[nH]1 | -2% | -9% | -22% | ? | 0% | ?
COc1cccc(NC(=O)Cc2csc(NC(=O)Nc3ccccc3OC)n2)c1 | ? | -10% | -32% | ? | 10% | ?
Cc1cc(C)nc(SCC(=O)c2ccc(F)cc2)n1 | -12% | -21% | 14% | 222% | -14% | -18%
SMILES | AmpC detergent | Sm TGR inh | AmpC inh no detg | Pf growth 96h | SARS PLpro yeast | Pf growth 48h
O=C(Nc1ccc2c(c1)OCO2)C1(S(=O)(=O)c2ccc(Cl)cc2)CC1 | 2% | 11% | -15% | 1.9µM* | 7% | -1%
COc1cc(/C=C2\C(=O)N(c3ccc(NC(C)=O)cc3)N=C2c2ccccc2)ccc1O | ? | -3% | 113% | 35% | 1% | -9%
O=[N+]([O-])c1cc([N+](=O)[O-])c(Oc2ccc(Br)cc2Br)cc1NN1CCCCC1 | -1% | 5% | -18% | 12µM* | 0% | 59%
CCOC(=O)Cn1nnnc1C(C(C)C)N(Cc1cc2c(C)cc(C)cc2[nH]c1=O)C1CCCC1 (stereo not drawn) | -5% | ? | 12% | 10% | 6% | 6.6µM*
Cc1ccc(-n2ncc3c(=O)n(CC(=O)N4CCN(C(=O)c5ccco5)CC4)cnc32)cc1 | -5% | -11% | -1% | ? | -4% | 1%
CCOCCn1c(CN2CCN(C(c3ccccc3)c3ccccc3)CC2)nc2c1c(=O)n(C)c(=O)n2C | -4% | -4% | 14% | -10% | 1% | 1.5µM*
CC(=O)c1ccc(OC(=O)C2c3ccccc3Oc3ccccc32)cc1 | -9% | -3% | 44% | -3% | 0% | 5%
Cc1ccc(NC(=O)c2ccc(NCCN)c([N+](=O)[O-])c2)cc1Cl | ? | -11% | -23% | 7% | -22% | 4.1µM*
COc1ccc(N(Cc2ccccc2)S(=O)(=O)c2cccc(C(=O)Nc3ncccc3C)c2)cc1 | 0% | 9% | 22% | ? | 4% | ?
CC1(C)Cc2ccccc2-c2nnc(-c3cccnc3)n21 | 1% | 8% | -5% | . | 2% | 2.3µM*
CC(Nc1cc(N2CCCC2)ccc1[N+](=O)[O-])c1ccccc1 (stereo not drawn) | -1% | 0% | -15% | ? | 0% | 13µM*
CC1=CC(=O)C(C(C)C)=C/C1=C(\c1cc(C(C)C)c(OP(=O)(O)O)cc1C)c1ccccc1C(=O)O | 0% | 26% | -29% | ? | 2% | -35%
CCOC(=O)C1=C(c2ccccc2)Nc2ncnn2C1c1cccc(OC)c1OC (stereo not drawn) | ? | 1% | -3% | 1.9µM* | 0% | ?
CN1CCN(CCCC(=O)c2ccc(C3CCCC3)cc2)CC1 | -9% | -4% | 32% | ? | -7% | -9%
CCOC(=O)c1c(C)n(C)c2ccc(OCC(O)CNC(CC)CO)cc12 (stereo not drawn) | -5% | -10% | 9% | 2.1µM* | -3% | ?
CC1(C)Cc2c(C#N)c(OCC(=O)c3ccc(Cl)cc3)nc(-c3ccoc3)c2CO1 | ? | 40µM* | -15% | ? | -2% | 22%
COc1ccc(OC)c(NC(=O)C(Cc2ccccc2)NS(=O)(=O)c2ccc3c(c2)CCC(=O)N3)c1 (stereo not drawn) | 11% | 11% | . | . | . | .
C[C@@]12C(=O)Nc3ccccc3C(=O)N1[C@H]1c3cc(Br)ccc3OC[C@@H]1[C@@H]2c1ccccc1 | -1% | -12% | -23% | ? | 0% | ?
CCN(C(=O)c1sc2nc3n(c(=O)c2c1C)CCCCC3)c1ccc(OC)cc1 | 3% | 22µM* | . | . | . | .
